Assay results taken from PubChem BioAssay AID1159580 (chemical genetic matrix, 2015).
Among all 5,500 compounds or so, about 2,000 (36%) were called active. Not shown: some 18% with an inconclusive outcome. Rule as the data show it: active = normalized growth mostly below about 0.91 (no sharp cut-off); inconclusive = no clear call, values can overlap the other calls; inactive = mostly above about 0.92. The list shows a part of the results.

Assay: chemical genetic growth profiling, strain panel (AID 1159580);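 also: tested at 20 µM; growth read once vehicle control cultures reached saturation at 30 °C; 1 = growth at the plate median or of vehicle wells; lower values mean less growth of the strain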
Conditions: S. cerevisiae deletion strains, growth OD

Measured: normalized growth

C[C@]12CC[C@@H](O)C[C@H]1CCc1ccccc12
inactive: locus YBR021W, strain FUR4, active compounds read low 0.967 | locus YBR229C, strain ROT2, active compounds read low 1.01 | locus YCL029C, strain bik1, active compounds read low 1 | locus YDL035C, strain GPR1, active compounds read low 1.01 | locus YDL074C, strain BRE1, active compounds read low 1.04 | locus YDL101C, strain DUN1, active compounds read low 1.01 | locus YDL185W, strain tfp1, active compounds read low 1.01 | locus YDL192W, strain arf1, active compounds read low 0.999 | locus YDR101C, strain arx1, active compounds read low 1.01 | locus YDR162C, strain NBP2, active compounds read low 1.04 | locus YDR318W, strain mcm21, active compounds read low 1 | locus YDR388W, active compounds read low 1.01 | locus YDR502C, strain sam2, active compounds read low 0.989 | locus YEL061C, strain CIN8, active compounds read low 1.02 | locus YER110C, active compounds read low 0.999 | locus YER155C, strain BEM2, active compounds read low 1.01 | locus YER167W, strain BCK2, active compounds read low 1.02 | locus YGL078C, strain dbp3, active compounds read low 0.966 | locus YGL086W, strain mad1, active compounds read low 0.989 | locus YGL248W, strain PDE1, active compounds read low 1 | locus YGR135W, strain pre9, active compounds read low 0.992 | locus YGR252W, strain gcn5, active compounds read low 0.94 | locus YHR030C, strain SLT2, active compounds read low 1.02 | locus YHR079C, strain IRE1 (second series), active compounds read low 0.997 | locus YHR094C, strain hxt1, active compounds read low 0.999 | locus YHR129C, strain ARP1, active compounds read low 1.02 | locus YHR200W, strain rpn10, active compounds read low 1.01 | locus YIL066C, strain RNR3, active compounds read low 1.05 | locus YIL073C, strain SPO22, active compounds read low 1.04 | locus YIL125W, strain kgd1, active compounds read low 0.996 | locus YIR030C, strain dcg1, active compounds read low 1.01 | locus YJL095W, strain BCK1, active compounds read low 1 | locus YJL134W, strain LCB3, active compounds read low 1.02 | locus YJL168C, strain set2, active compounds read low 1 | locus YJL187C, strain SWE1 (second series), active compounds read low 1 | locus YKL009W, strain mrt4, active compounds read low 1.01 | locus YKL068W, active compounds read low 1.01 | locus YKL085W, strain MDH1 (second series), active compounds read low 1.02 | locus YKL085W, strain MDH1, active compounds read low 1.02 | locus YKR001C, strain vps1, active compounds read low 0.977 | locus YLR039C, strain RIC1, active compounds read low 0.918 | locus YLR058C, strain SHM2, active compounds read low 1.02 | locus YLR102C, strain apc9, active compounds read low 1 | locus YLR262C, strain YPT6, active compounds read low 0.968 | locus YLR268W, strain sec22, active compounds read low 1 | locus YLR371W, strain rom2, active compounds read low 1.04 | locus YLR418C, strain cdc73, active compounds read low 0.973 | locus YML016C, strain PPZ1, active compounds read low 1.02 | locus YML032C, strain rad52, active compounds read low 0.99 | locus YML124C, strain tub3, active compounds read low 1 | locus YMR078C, strain ctf18, active compounds read low 1 | locus YMR223W, strain ubp8, active compounds read low 0.985 | locus YMR307W, strain GAS1, active compounds read low 1.07 | locus YNL067W, strain RPL9B, active compounds read low 1 | locus YNL233W, strain BNI4, active compounds read low 1.01 | locus YNL250W, strain rad50, active compounds read low 1.04 | locus YNL271C, strain bni1, active compounds read low 1.01 | locus YNL298W, strain CLA4, active compounds read low 0.989 | locus YNL307C, strain MCK1, active compounds read low 1 | locus YNR052C, strain pop2, active compounds read low 0.987 | locus YOL006C, strain TOP1, active compounds read low 1.09 | locus YOL012C, strain htz1 1.06 | locus YOL147C, strain pex11, active compounds read low 1.01 | locus YOR061W, strain CKA2, active compounds read low 1.03 | locus YOR069W, strain VPS5, active compounds read low 1.02 | locus YOR136W, strain idh2, active compounds read low 0.995 | locus YOR144C, strain elg1, active compounds read low 1 | locus YOR184W, strain ser1, active compounds read low 0.978 | locus YOR316C, strain cot1, active compounds read low 1 | locus YPL241C, strain CIN2, active compounds read low 1.02 | locus YPR119W, strain clb2, active compounds read low 1 | locus YPR141C, strain kar3, active compounds read low 1.02 | locus YPR163C, strain tif3, active compounds read low 1 | locus YPR167C, strain met16, active compounds read low 0.997 | strain wtn01, active compounds read low 0.99
